14 molecules from PubChem BioAssay (NCI) can be followed below.

Some test systems named below: EKVX NSCLC; SN12C renal; UO-31 renal; TK-10 renal; ACHN renal; CAKI-1 renal; A498 renal; CCRF-CEM leukemia; MOLT-4 leukemia.
Common to all, as to experiment: NCI-60 one-dose screen, 48 h (100 = growth as untreated, 0 = no growth, -100 = all killed)
What all share (settings): 10 µM unless noted

Molecules are shown by their SMILES. This is part of a sample that, as a whole, favours compounds with a hit. Of some 83,000 tested, about 20% had one in any assay.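 Single-dose data. Exposure time 48 hours. Values below 10 considered active.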 Values without a mark were called inactive. Calls of active or inactive are those of the source.

In the case of `Cc1c(C(N)=O)sc2c1C(=O)N(Cc1ccccc1)C1=NN=C(c3ccc(Cl)cc3)CN12`, the growth was 62.7% in the experiment on EKVX NSCLC; 61.5% in the experiment on SN12C renal; 26.3% in the experiment on UO-31 renal; 59.4% with TK-10 renal; 21.9% with ACHN renal; 18.6% in the experiment on CAKI-1 renal. The growth in the experiment on A498 renal was 105%.
For the molecule `Cc1cc([N+](=O)[O-])c(C)cc1C(=O)O`, the growth was 112% in the experiment with EKVX NSCLC; 105% in the experiment on SN12C renal; 85.4% with UO-31 renal; 105% with TK-10 renal; 99.8% in the experiment on ACHN renal; 97.4% in the experiment with CAKI-1 renal. Further, the growth is 96.6% in the experiment on A498 renal, 104% in the experiment with CCRF-CEM leukemia and 112% in the experiment on MOLT-4 leukemia.
As for `Cc1cc(C)c(OC(=O)CSc2nc3ccccc3c(=O)n2CCc2ccccc2)cc1C`, the growth in the experiment on EKVX NSCLC is 64.4%; in the experiment with SN12C renal, 91.8%; in the experiment with UO-31 renal, 63.6%; in the experiment on TK-10 renal it was 124%; in the experiment with ACHN renal it was 92%; in the experiment with CAKI-1 renal, 72.6%. Moreover, the growth with A498 renal is 94.5%.
As for `COC(=O)[C@]1(CCSC)N[C@H](c2cn(-c3ccccc3)nc2C)[C@@H]2C(=O)N(c3ccccc3)C(=O)[C@@H]21`, the growth in the experiment with EKVX NSCLC is 107%; in the experiment on SN12C renal it was 103%; in the experiment on UO-31 renal it was 90.9%; with TK-10 renal, 118%; in the experiment on ACHN renal, 113%; in the experiment on CAKI-1 renal it was 101%.
On to `CN(CCOc1ccc(CC2SC(=O)NC2=O)cc1)c1ccccn1` (centres undefined), for which the growth in the experiment on EKVX NSCLC was 101%; in the experiment with SN12C renal, 88.2%; in the experiment on UO-31 renal, 72.1%; in the experiment with TK-10 renal, 103%; in the experiment with ACHN renal, 84.9%; in the experiment with CAKI-1 renal it was 96.3%. The results for the growth with A498 renal, in the experiment with CCRF-CEM leukemia and with MOLT-4 leukemia were 110%, 108% and 119%, respectively.
Take `COc1ccc2c(c1)nc(N)c1c3cc(OC)c(OC)cc3cn21`: the growth is 73.1% in the experiment with EKVX NSCLC; 56.4% in the experiment with SN12C renal; 49.8% in the experiment on UO-31 renal; 48.9% in the experiment on TK-10 renal; 46.4% in the experiment with ACHN renal; 28.5% with CAKI-1 renal. For the same molecule, the growth is 35.9% in the experiment on A498 renal, 47.1% with CCRF-CEM leukemia and 76.4% with MOLT-4 leukemia.
For the molecule `CCCCCCC/C(=N\N=C(N)N)c1ccc(O)cc1`, the growth in the experiment on EKVX NSCLC is 55.1%; with SN12C renal it was 39.6%; with UO-31 renal, 42.8%; in the experiment with TK-10 renal, 67.5%; with ACHN renal, 47.6%; in the experiment with CAKI-1 renal, 66.5%. The figures for the growth in the experiment on A498 renal, with CCRF-CEM leukemia and in the experiment with MOLT-4 leukemia were 46.6%, 39.7% and 24.9%, respectively.
Consider `Cc1ccsc1/C=C/C1=NCCCN1C`, for which the growth was 99.5% in the experiment with EKVX NSCLC; 95.3% with SN12C renal; 80% in the experiment with UO-31 renal; 104% in the experiment with TK-10 renal; 101% with ACHN renal; 97.1% with CAKI-1 renal. The values for the growth in the experiment with A498 renal, in the experiment with CCRF-CEM leukemia and in the experiment on MOLT-4 leukemia were 113%, 81% and 95%, respectively.
Turning to `NC(N)=NN=c1c(=O)c2ccccc2c1=O`, the growth was 118% with EKVX NSCLC; 16.3% in the experiment with SN12C renal; 64.8% in the experiment with UO-31 renal; 110% in the experiment on TK-10 renal; 78% in the experiment on ACHN renal; 104% in the experiment on CAKI-1 renal. The growth in the experiment on A498 renal is 78.1%; with CCRF-CEM leukemia, -27.9% (active); in the experiment with MOLT-4 leukemia, -33.1% (active).
For the molecule `COc1ccc2c(c1)nc(N)c1c3cc(C)c(C)cc3cn21`, the growth in the experiment with EKVX NSCLC is 72%; in the experiment on SN12C renal, 84.1%; in the experiment with UO-31 renal, 59.6%; in the experiment with TK-10 renal, 108%; in the experiment with ACHN renal, 71.4%; with CAKI-1 renal it was 59.2%. Further, the figures for the growth in the experiment with A498 renal, in the experiment on CCRF-CEM leukemia and in the experiment on MOLT-4 leukemia were 79.7%, 70.9% and 69.2%, respectively.
`Oc1ccccc1/C=N\Nc1ccccc1`: the growth with EKVX NSCLC is 72.8%; with SN12C renal, 44.9%; in the experiment on UO-31 renal, 15.5%; with TK-10 renal, 110%; in the experiment on ACHN renal it was 27.2%; in the experiment with CAKI-1 renal it was 10.8%. Also, the growth is 82.5% in the experiment with A498 renal, 17.8% in the experiment with CCRF-CEM leukemia and 35.3% in the experiment with MOLT-4 leukemia.
Take `COc1cc2cn3c4ccc(O)cc4nc(N)c3c2cc1OC`: the growth with EKVX NSCLC is 48.7%; with SN12C renal it was 18.6%; in the experiment with UO-31 renal it was 1.49% (active); in the experiment on TK-10 renal it was 50.4%; in the experiment with ACHN renal it was -3.69% (active); in the experiment with CAKI-1 renal it was -4.04% (active). Also, the growth is -14.4% (active) in the experiment on A498 renal, 21.1% with CCRF-CEM leukemia and 8.22% (active) with MOLT-4 leukemia.
Turning to `COc1ccc(-n2nc3c(c2-c2ccc(OC)c(OC)c2)-c2oncc2CC3)cc1`, the growth is 92.6% in the experiment on EKVX NSCLC; 88.4% with SN12C renal; 79.1% in the experiment on UO-31 renal; 103% in the experiment with TK-10 renal; 55.7% in the experiment with ACHN renal; 80.6% with CAKI-1 renal. Besides, the growth with A498 renal is 83.5%; in the experiment with CCRF-CEM leukemia it was 50.4%; with MOLT-4 leukemia, 72.6%.
With `O=C1NC(=O)/C(=C\c2ccccc2)C2=C1CCCC2`, the growth with EKVX NSCLC is 95%; in the experiment on SN12C renal, -64.7% (active); in the experiment with UO-31 renal it was -46.7% (active); with TK-10 renal, 0.712% (active); in the experiment on ACHN renal, 15.7%; in the experiment on CAKI-1 renal, 7.29% (active). In addition, the growth in the experiment on A498 renal is 101%; with CCRF-CEM leukemia, 35.8%; in the experiment on MOLT-4 leukemia, 38.1%.
